# Structures can show the parent of a compound that is named as a salt.
# Tested on: Saccharomyces cerevisiae BY4741 SeMeCo community
# Assay: z-score of subpopulation abundance vs DMSO median, subpopulation auxotrophic for HLUM; higher = larger share of this subpopulation than in DMSO controls
# Settings: 10 µM; 24 h; SM minimal medium; subpopulation (auxotrophy): HLUM
# Description: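 Fluorescent four-plasmid SeMeCo (self-establishing metabolically cooperating S. cerevisiae BY4741 community; plasmids pH-mRuby2, pL-mWasabi, pU-eCFP, pM-TagRFP657) was grown 24 h in minimal SM medium with each Selleck FDA-approved drug at 10 µM in 384-well plates. Cells were fixed and imaged by high-content confocal microscopy. For each auxotrophic subpopulation (and the prototroph), a z-score gives the deviation from the DMSO vehicle-control population median.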
row,Structure (SMILES),z-score of subpopulation abundance
1,CC[C@H]1OC(=O)[C@H](C)[C@@H](O[C@H]2C[C@@](C)(OC)[C@@H](O)[C@H](C)O2)[C@H](C)[C@@H](O[C@@H]2O[C@H](C)C[C@H](N(C)C)[C@H]2O)[C@](C)(O)C[C@@H](C)C(=O)[C@H](C)[C@H]2OC(=O)O[C@@]21C [Erythromycin Cyclocarbonate],0.39
2,CC(=O)Oc1ccccc1C(=O)O [Aspirin],-0.5
3,CC1=C(C(=O)OCCN(Cc2ccccc2)c2ccccc2)C(c2cccc([N+](=O)[O-])c2)C(P2(=O)OCC(C)(C)CO2)=C(C)N1 (stereo not given) [Efonidipine],1.4
4,NC[C@H]1O[C@H](O[C@H]2[C@H](O)[C@@H](O[C@H]3O[C@H](CO)[C@@H](O)[C@H](N)[C@H]3O)[C@H](N)C[C@@H]2N)[C@H](O)[C@@H](O)[C@@H]1O [Kanamycin sulfate],-0.1
5,C[C@@H](O)[C@H]1C(=O)N2C(C(=O)O)=C(S[C@@H]3CN[C@H](C(=O)N(C)C)C3)[C@H](C)[C@H]12 [Meropenem Trihydrate],-0.25
6,CC(C)NNC(=O)c1ccncc1 [Iproniazid],0.07
7,C[N+](C)(C)CCO.[Cl-] [Choline Chloride],-0.62
8,CN[C@@H]1[C@@H](O)[C@@H](O[C@@H]2[C@@H](O)[C@H](O[C@H]3OC(CN)=CC[C@H]3N)[C@@H](N)C[C@H]2N)OC[C@]1(C)O [Sisomicin sulfate],2.37
9,CN(C)CCCN1c2ccccc2Sc2ccc(Cl)cc21 [Chlorpromazine HCl],0.29
10,CCC(=O)NS(=O)(=O)c1ccc(-c2c(-c3ccccc3)noc2C)cc1 [Parecoxib],-0.37
11,O=C1Cc2cc(CCN3CCN(c4nsc5ccccc45)CC3)c(Cl)cc2N1 [Ziprasidone HCl],0.44
12,CCN(CC)CCOc1ccc2c(c1)C(=O)c1cc(OCCN(CC)CC)ccc1-2 [Tilorone dihydrochloride],-0.11
13,Clc1ccc(COC(Cn2ccnc2)c2ccc(Cl)cc2Cl)cc1 (stereo not given) [Econazole],17.3
14,Cc1ncc([N+](=O)[O-])n1CCO [Metronidazole],0.08
15,COc1cccc(-c2c(C)n(Cc3c(F)cccc3C(F)(F)F)c(=O)n(C[C@H](NCCCC(=O)O)c3ccccc3)c2=O)c1F [Elagolix Sodium],-0.29
16,CC(C)Cc1ccc(C(C)C(=O)O)cc1 (stereo not given) [Ibuprofen],-0.59
17,COc1ccccc1OCC(O)CN1CCN(CC(=O)Nc2c(C)cccc2C)CC1 (stereo not given) [Ranolazine 2HCl],-0.5
18,CO/N=C(/C(=O)N[C@@H]1C(=O)N2C(C(=O)OCOC(=O)C(C)(C)C)=C(C)CS[C@H]12)c1csc(N)n1 [Cefetamet pivoxil hydrochloride],0.63
19,Nc1ccc(S(=O)(=O)c2ccc(N)cc2)cc1 [Dapson],0.06
20,Cc1cc(C)nc(NS(=O)(=O)c2ccc(N)cc2)n1 [Sulfamethazine Sodium Salt],0.81

row,Structure (SMILES),z-score of subpopulation abundance
1,O=[N+]([O-])c1ccc(O)c2ncccc12 [Nitroxoline],36.6
2,O=C(O)CCC(=O)OC[C@@H](NC(=O)C(Cl)Cl)[C@H](O)c1ccc([N+](=O)[O-])cc1 [Chloramphenicol sodium succinate],0.88
3,CCCCCCCCOc1ccccc1C(=O)Nc1ccc(C(=O)OCC[N+](C)(CC)CC)cc1 [Otilonium Bromide],12.2
4,OB1OCc2cc(F)ccc21 [Tavaborole (AN-2690)],47.7
5,CC[C@H]1OC(=O)[C@H](C)[C@@H](O[C@H]2C[C@@](C)(OC)[C@@H](O)[C@H](C)O2)[C@H](C)[C@@H](O[C@@H]2O[C@H](C)C[C@H](N(C)C)[C@H]2O)[C@](C)(O)C[C@@H](C)C(=O)[C@H](C)[C@@H](O)[C@]1(C)O [Erythromycin thiocyanate],0
6,CCC[C@@H]1C[C@@H](C(=O)N[C@@H]([C@H]2O[C@H](SC)[C@H](O)[C@@H](O)[C@H]2O)[C@H](C)Cl)N(C)C1 [Clindamycin HCl],0.72
7,COC(=O)Nc1nc2cc(Sc3ccccc3)ccc2[nH]1 [Fenbendazole],-0.28
8,CC1=C(C(=O)O)N2C(=O)[C@@H](NC(=O)[C@H](N)C3=CCC=CC3)[C@H]2SC1 [Cefradine],0.1
9,C=CC[C@@H]1/C=C(\C)C[C@H](C)C[C@H](OC)[C@H]2O[C@@](O)(C(=O)C(=O)N3CCCC[C@H]3C(=O)O[C@H](/C(C)=C/[C@@H]3CC[C@@H](O)[C@H](OC)C3)[C@H](C)[C@@H](O)CC1=O)[C@H](C)C[C@@H]2OC [Tacrolimus (FK506)],2.77
10,CO[C@H]1C[C@@H]2CC[C@@H](C)[C@@](O)(O2)C(=O)C(=O)N2CCCC[C@H]2C(=O)O[C@H]([C@H](C)C[C@@H]2CC[C@@H](O)[C@H](OC)C2)CC(=O)[C@H](C)/C=C(\C)[C@@H](O)[C@@H](OC)C(=O)[C@H](C)C[C@H](C)/C=C/C=C/C=C/1C [Rapamycin (Sirolimus)],20.9
11,N#C/C(=C1/SC[C@@H](c2ccc(Cl)cc2Cl)S1)n1ccnc1 [Luliconazole],11.1
12,CC1(C)S[C@@H]2[C@H](NC(=O)[C@H](NC(=O)N3CCNC3=O)c3ccccc3)C(=O)N2[C@H]1C(=O)O [Azlocillin sodium salt],0.63
13,COC(=O)C1=C(C)NC(C)=C(C(=O)OCCN2CCN(C(c3ccccc3)c3ccccc3)CC2)C1c1cccc([N+](=O)[O-])c1 (stereo not given) [Manidipine],0.6
14,Clc1ccc(CSC(Cn2ccnc2)c2ccc(Cl)cc2Cl)cc1 (stereo not given) [Sulconazole Nitrate],10.5
15,Nc1ccc(S(=O)(=O)Nc2ncccn2)cc1 [Sodium sulfadiazine],0.02
16,CCOC(=O)CCC(=O)O[C@H]1[C@H](O[C@@H]2[C@@H](C)[C@H](O[C@H]3C[C@@](C)(OC)[C@@H](O)[C@H](C)O3)[C@@H](C)C(=O)O[C@H](CC)[C@@](C)(O)[C@H](O)[C@@H](C)C(=O)[C@H](C)C[C@@]2(C)O)O[C@H](C)C[C@@H]1N(C)C [Erythromycin Ethylsuccinate],0.83
17,CN(C)CCCN1c2ccccc2CCc2ccc(Cl)cc21 [Clomipramine HCl],1.45
18,COc1cc(C(C)=O)ccc1OCCCN1CCC(c2noc3cc(F)ccc23)CC1 [Iloperidone],-0.49
19,CS(=O)(=O)c1ccc(C2=C(c3ccccc3)C(=O)OC2)cc1 [Rofecoxib],0.43
20,CCCCCCCN(CC)CCCC(O)c1ccc(NS(C)(=O)=O)cc1 (stereo not given) [Ibutilide Fumarate],-0.72
